PubChem BioAssay AID1345083 (National Center for Advancing Translational Sciences (NCATS), 2018)
Hit rate of the full screen: of about 94,000 compounds, about 6,200 (6.6%) were called active. Inconclusive results (about 31%) are left out. This excerpt belongs to a sample that is enriched for actives. A number with no mark means an inactive call. Calls come from the whole dose curve; as a rule, active = well fitted inhibition curve with a large enough effect; inconclusive = small, poorly fitted or top-dose-only effect; inactive = flat fitted curve, though single readings scatter.

Assay: Cytotoxic Profiling in HEK 293 Cell Line of Diverse Libraries Using Quantitative High-Throughput Screening; note: nearly all actives have a fitted effect of over 60% in size
Details: HEK 293 viability, ATP luminescence (CellTiter-Glo), 48-72 h; series mostly up to 115 µM; activity change, negative = cytotoxicity: at the top concentration
From the text: Cell-based phenotypic screening is a commonly used approach to discover biological pathways, novel drug targets, chemical probes and high-quality hit-to-lead molecules. Many hits identified from high-throughput screening campaign are ruled out through a series of follow-up potency, selectivity/specificity, and cytotoxicity assays. Prioritization of molecules with little or no cytotoxicity for a more in-depth downstream evaluation influence the future direction of projects, so cytotoxicity profiling of the screening libraries at early stage is essential for increasing the likelihood of candidate success. In this study, we analyzed results from a cell-based cytotoxicity screening campaign, comprising nearly 10,000 compounds in NCATS annotated libraries, and over 100,000 compounds in a diversity library, evaluated in four normal cell lines (HEK 293, NIH 3T3, CRL-7250 and HaCat) and a cancer cell line (KB 3-1, a HeLa subline) with overall screening outcomes, hit rates, pan-activity and selectivity. For the annotated library, we also examined the primary targets and mechanistic pathways regularly associated with cell death. To our knowledge, this is the first study to use high-throughput screening to profile large libraries for cytotoxicity assessment in both normal and cancer cell lines. In summary, the results generated here constitutes a valuable resource for the scientific community and provides insight on identifying cytotoxic compounds with particular mechanisms of action, and prioritizing compounds with suitable cytotoxicity profile for further evaluation.
HEK 293 cells were seeded into white 1536-well plates using a Multidrop Combi peristaltic dispenser (ThermoFisher, Waltham, MA) at a density of 250 cells/well in 5 uL of medium respectively. A pintool (Kalypsys) was used to transfer 23 nL of compound solution to the 1536-well assay plates. After 48 or 72 hr incubation at 37 degree Celsius, 5% CO2 and 95% humidity, 2.5 uL of CellTiter-Glo (Promega) was dispensed into each well using a dispenser (Aspect Automation, St. Paul, MN) with solenoid valves (Lee Valves, Westbrook CT). Plates were left at room temperature for 10 min before imaging the ATP-coupled luminescence using a ViewLux microplate imager (PerkinElmer, Waltham, MA).
% is set by controls: 0 for no effect and ±100 for the full control effect; potency is the fitted concentration of half-maximal effect.

Structure (SMILES)	Potency	activity change, negative = cytotoxicity	outcome
COc1ccccc1N1CCCc2ncc(C(=O)N3CCCC[C@@H]3c3ccccc3)cc21	89.1 µM (active)	–	–
CC1(c2ccccc2)N(Cc2ncccn2)C(=O)OC12CCN(CCCc1ccccc1)CC2 (configuration not stated)	–	-16.8%	–
CCCN1C(=O)C(CC(=O)NC2CCCC2)Sc2ncccc21 (configuration not stated)	–	9.1%	–
CCc1cc(=O)n(CC(=O)Nc2cc(OC)cc(OC)c2)c(N2CCOCC2)n1	–	2.24%	–
CC(=O)N1CCC2(CC1)CN(C(=O)Cc1cccc(Cl)c1)CCO2	–	0.172%	–
CC(C)C(=O)N1CCC(OC2CCN(Cc3ccccc3)CC2)CC1	–	-18.1%	–
Cc1ccc(C(=O)N2CCC(c3nn(-c4ccccc4)c(=O)[nH]3)CC2)cc1	–	-28.8%	–
Cc1ncc(C(=O)N2CCCC(c3cc(N4CCOCC4)nc(C)n3)C2)cn1 (configuration not stated)	–	-4.68%	–
O=C(NC1CCCN(c2cc(-c3ccc(Cl)cc3)[nH]n2)C1)c1ccccc1F (configuration not stated)	44.7 µM (active)	–	–
COc1ccc(CNC(=O)[C@H]2O[C@H](CCN3CCN(C)CC3)CC[C@@H]2O)cc1	–	-12% [at 172 µM]	–
COc1ccccc1-c1ccc(CN2CCC(NC(=O)c3ccc(Cl)nc3)C2)cc1 (configuration not stated)	50.1 µM (active)	–	–
O=C(NCc1ccc(Cl)nc1)c1cn2c(n1)CN([S+](=O)([O-])c1cccc(C(F)(F)F)c1)CC2	–	-16.9%	–
CCN1C(=O)Cc2cc(C(=O)NCc3cc(OC)ccc3OC)ccc21	–	-17.2%	–
O=C1CC(c2ccccc2)N(C(=O)C2CC2)CCCN(C(=O)Cc2cccc(F)c2)CCN1 (configuration not stated)	–	2.27%	–
N#Cc1cccc(CN2CCCN(S(=O)(=O)c3ccccc3)CCC(=O)NCC2)c1	–	–	inactive
Cc1cccc(Cl)c1NC(=O)Cn1c(C)cc2nc3n(c(=O)c21)CCCCC3	–	-4.66%	–
Cc1cc(C)n(CC(=O)N2CCCC3(C2)Nc2cccnc2NC3=NC2CCCC2)n1 (configuration not stated)	–	-12.2%	–
COc1cccc(NC(=O)c2cnc3n[nH]c(-c4ccc(OC)cc4C)c3n2)c1	100 µM (active)	–	–
CC(C)NC(=O)NC1CCN(c2ccc3nnc(-c4ccccc4)n3n2)C1 (configuration not stated)	–	-25.3%	–
Cc1nn(-c2ccccc2)c(C)c1CN1CCCC12Cc1ccccc1CNC2=O (configuration not stated)	–	-26.1%	–
C#CCN[C@@H]1C[C@@H]2c3[nH]c4ccccc4c3C[C@@H](C(=O)OC)N2[C@H](c2ccc(F)cc2)C1	31.6 µM (active)	–	–
CCCc1nn(-c2cccc(F)c2)c(OC(C)=O)c1-c1ccc(NC(C)=O)cc1	–	–	inactive
COCCN(C)Cc1ccc(CC2CCN(C(=O)C3(c4ccc(OC)cc4)CC3)CC2)cc1	39.8 µM (active)	–	–
N#Cc1ccc(-c2nc(C(=O)NC3CCCCCC3)no2)cc1	–	5.1%	–
COc1ccccc1NC(=O)N1CCC2(CCNC(=O)CC2)CC1	–	-2.63%	–
COc1cccc(CN2Cc3nc(-c4cc(F)cc(F)c4)ccc3OCC2=O)c1	63.1 µM (active)	–	–

Structure (SMILES)	Potency	activity change, negative = cytotoxicity	outcome
CCOc1ccccc1NC(=O)Cn1c(=O)n(-c2ccccc2)c(=O)c2c1cc(C)n2C	–	-1.28%	–
CCOC(=O)[C@H]1[C@@H](O)C(=O)N(Cc2ccccc2)C12CCN([S+](C)(=O)[O-])CC2	–	-4.69%	–
O=C(NCc1cc2n(n1)CCCN(C1CCCCC1)C2)c1cccc(F)c1	–	0.948%	–
COCCOc1ncccc1-c1noc([C@@H]2CCCN2CC(C)(C)C)n1	63.1 µM (active)	–	–
O=C(O)CCC(=O)N1Cc2[nH]cnc2C[C@H]1c1nc(-c2ccc3ccccc3c2)no1	–	2.68% [at 172 µM]	–
CNC(=O)N1CCC(C2CCN(C(=O)C3CC=CC3)C2)CC1 (configuration not stated)	–	-10.2%	–
O=C(c1ccc(F)cc1)N1CCC2(CC1)CCN(Cc1cccs1)c1ccccc1O2	44.7 µM (active)	–	–
O=C(NC1CC1)c1ccc(CC2CCN(C(=O)C3CCOC3)CC2)cc1 (configuration not stated)	–	-11.7%	–
COCC(=O)Nc1nc2c(s1)C[C@@H]1[C@](C)(CO)[C@H](O)CC[C@@]1(C)[C@@H]2CC(=O)NCCN1CCOCC1	–	1.71%	–
O=C(C1CCCCC1)N1CC2(Cc3ccccc3NC2=O)C1	–	-17.9%	–
CN(C)C[C@H]1O[C@@H]2C[C@@H](CC(=O)N3CCC(F)(F)C3)O[C@@H]2[C@@H]1O	–	–	inactive [at 172 µM]
CCN(C1CCOCC1)C1CN(C(=O)C2CCC2)C1	–	-1.75%	–
CC(Cn1cncn1)Nc1nc(-c2ccncc2)nc2c1cnn2C (configuration not stated)	–	0.89%	–
CNC(=O)[C@@H]1CN(C(=O)c2cnc(C)cn2)C[C@H]1COC	–	–	inactive
CCc1cc(=O)n(CC(=O)Nc2cccc(C(C)=O)c2)c(-c2ccccc2)n1	25.1 µM (active)	–	–
Cn1nccc1C(=O)NC1CCCN(c2cc(N3CCCC3)ncn2)C1 (configuration not stated)	–	-1.62%	–
Cc1ccc(-c2cn3cc(C(=O)NCc4cccnc4)nc3s2)cc1	44.7 µM (active)	–	–
COc1ccc(-c2noc(-c3nnn4c3COC(c3ccc(OC)cc3)C4)n2)cc1 (configuration not stated)	–	17.9%	–
O=C(CN1CCCC1=O)NC1CCCc2nc(-c3ccccc3)ncc21 (configuration not stated)	–	7.55%	–
CCN(CCn1cccn1)Cc1cnc(S(=O)(=O)Cc2ccccc2)n1CC(C)C	–	-18.6%	–
O=C(NCc1cccnc1)C1CCCN(c2cnn(Cc3ccccc3)c(=O)c2)C1 (configuration not stated)	–	-21.1%	–
O=C(Cc1cccc(F)c1)N1CC(CNC(=O)N2CCCC2)C2(CCOCC2)C1 (configuration not stated)	–	-9.03%	–
O=C(C1Cn2cccc2C(=O)N1Cc1ccccc1)N1CCOCC1 (configuration not stated)	–	-8.46%	–
O=C(c1cccs1)C1CCCN(C(=O)COc2ccc(F)cc2F)C1 (configuration not stated)	–	-46.5%	–
COc1ccc(N2C(=O)CSC23CCN(C(=O)c2ccc(C)cc2)CC3)cc1	–	-82.5%	–
CCc1nc(-c2c3n(c(=O)n(CC(=O)Nc4cccc(Cl)c4C)c2=O)CCCC3)no1	–	16%	–
